Bioassay records as filed in PubChem.
ANO1 activ: activates or potentiates the mouse TMEM16A chloride channel | HEK293 TMEM16A/YFP-H148Q/I152L, iodide quench fluorescence; stronger effect = lower value | Q8BHY3 | AID 623877 | hit rate 0.3% among 340,000 | B-score at 10 µM;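 active = fluorescence-ratio B-score plate-corrected deviation score at least 3 library SD below zero, with starting fluorescence score within 5 deviations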;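 note: channel opened by trigger with iodide after compound preincubation; score built on the fluorescence ratio of max minus min over baseline; more negative score means more quench and so TMEM16A activation or potentiation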
CHT allo act: allosteric activators of human choline transporter CHT. hit rate 0.49% among 310,000. B-score at 10 µM. CHT-expressing cells, membrane potential dye, choline EC20; stronger effect = higher value; LV-AA mutant CHT in HEK293 cells. AID 488977;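 active = initial fluorescence not abnormally high and integrated response B-score, plate-corrected, over 3 SD above library mean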
Target sequence (Q9GZV3 whole entry, looked up): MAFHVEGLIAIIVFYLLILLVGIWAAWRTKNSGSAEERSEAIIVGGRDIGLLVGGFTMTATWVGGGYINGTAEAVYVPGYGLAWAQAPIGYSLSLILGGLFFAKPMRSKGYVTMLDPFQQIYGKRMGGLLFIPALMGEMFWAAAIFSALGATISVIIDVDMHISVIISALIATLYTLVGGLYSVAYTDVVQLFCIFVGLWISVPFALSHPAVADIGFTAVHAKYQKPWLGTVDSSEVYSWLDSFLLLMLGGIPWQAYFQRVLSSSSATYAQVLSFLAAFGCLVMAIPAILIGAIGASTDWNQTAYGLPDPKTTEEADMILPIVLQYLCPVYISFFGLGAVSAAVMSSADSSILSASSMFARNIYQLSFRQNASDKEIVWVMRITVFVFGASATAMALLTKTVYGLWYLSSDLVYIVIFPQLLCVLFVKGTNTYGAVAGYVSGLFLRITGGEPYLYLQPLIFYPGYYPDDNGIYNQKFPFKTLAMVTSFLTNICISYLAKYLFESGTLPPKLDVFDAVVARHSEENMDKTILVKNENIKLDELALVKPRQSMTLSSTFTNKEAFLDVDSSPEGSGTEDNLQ
CHT inh: inhibitors of human choline transporter CHT. Q9GZV3. CHT-expressing cells, membrane potential dye, choline response; stronger effect = lower value. B-score at 10 µM. hit rate 0.86% among 310,000. AID 488975;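 active = B-score over 3 SD under the library average, and starting fluorescence ratio not unusually high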;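 note: choline stimulus applied at its EC90 after an EC20 pre-addition; B-score computed on integrated fluorescence ratio after choline addition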
ANO1 block: blocks the mouse calcium-activated chloride channel TMEM16A; Q8BHY3; HEK293 TMEM16A/YFP iodide influx fluorescence, ionomycin; normalized B-score (activity score, 25-100; higher = stronger inhibition) at 10 µM; hit rate 1.2% among 310,000; AID 588511;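 active = ratio plate-corrected score three or more library SD toward inhibition, starting fluorescence score within five deviations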;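 note: score derived from kinetic fluorescence span divided by baseline fluorescence per well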
CHT act confirm: human CHT activation, confirmatory screen | shares compounds with CHT allo act | CHT-expressing cells, membrane potential dye fluorescence (FDSS); % of choline EC20–EC90 response window; HEK293 expressing CHT LV-AA mutant; choline added at its EC20 | activation, % at 10 µM | hit rate 91% among 2,500 | AID 504833;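 active = primary screen active, with duplicate mean activation above negative control mean plus 3 SD, cut at about 11% in these data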
HEK293 MP dye: activity in parental HEK293 cells lacking CHT. hit rate 62% among 2,500. membrane potential dye fluorescence (FDSS); measured after EC20 choline addition. ratio readout change at 10 µM, hits read low. shares compounds with CHT allo act;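 active = duplicate-averaged ratio beyond 3 SD from buffer wells, up or down, though filed actives are nearly all decreases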
Starred values were filed as active, the others as inactive; i = inactive; · = no result given. In the library only some 2.4% were active in any assay of this set; here they are far more common.

SMILES | ANO1 activ | CHT allo act | CHT inh | ANO1 block | CHT act confirm | HEK293 MP dye
CC#CC(=O)N1CCCC(C(=O)c2ccc(SC)cc2)C1 (configuration not stated) | i | i | i | i | · | ·
Cc1cc2n(n1)C(c1cn(-c3ccccc3)nc1C)Nc1ccccc1-2 (configuration not stated) | i | i | i | i | · | ·
COc1ccc(Cl)cc1NC(=S)NCc1ccccn1 | i | i | i | i | · | ·
O=C(COC(=O)c1c2c(nc3ccccc13)CCCCC2)NCc1ccc2c(c1)OCO2 | i | 8.71* | i | i | 35.8* | i
Cn1c(=O)c2c3c(sc2n2cnnc12)CCC3 | i | i | i | 25* | 29.6* | -39.3*
O=C(C1CCCCC1)N(CCN1CCCC1)c1nc2ccccc2s1 | i | i | i | i | · | ·
Cc1cc(N2CCN(C(=O)c3ccco3)CC2)c2ccccc2n1 | i | 6.86* | i | i | 39.3* | -53.5*
COc1ccc([N+](=O)[O-])cc1N(CC(O)CN(CC(C)C)CC(C)C)S(=O)(=O)c1ccccc1 (configuration not stated) | i | 12.5* | i | i | 42.1* | i
CC(C)N1CCc2c(sc(N)c2C#N)C1 | i | 6.36* | i | i | 42.6* | -35.5*
Cc1nn2c(NCCN(C)C)c3c(nc2c1-c1ccccc1)CCCC3 | i | i | i | i | 11.4* | -50.7*
O=C(NCc1ccco1)c1ccccc1-c1ccc(C(F)(F)F)cc1 | i | i | i | i | · | ·
O=C(NNC1=NCCN1Cc1ccccc1)c1cccc(C(F)(F)F)c1 | i | i | i | i | · | ·
COc1ccc(C2CC(=O)Oc3c(C(CCN4CCCC(C)C4)c4ccc(N(C)C)cc4)c(OC)cc(OC)c32)cc1 (configuration not stated) | i | i | i | i | · | ·
CCN1CCN(S(=O)(=O)c2ccc(Cl)c(C(=O)N(CCc3ccccc3)Cc3ccccc3)c2)CC1 | i | · | · | · | · | ·
CCOC(=O)C1(CCOc2ccccc2)CCN(Cc2ccc3nonc3c2)CC1 | i | 6.41* | i | i | 6.3 | i
O=[N+]([O-])c1ccc(Cl)c(C[n+]2cccc3ccccc32)c1 | i | i | i | i | 54.1* | -46*
Cc1cc(=O)[nH]c(N2CCN(C(=O)c3ccco3)CC2)n1 | i | i | i | i | · | ·
CCOC(=O)CNC(=O)CSc1cc(C)nc2ccc(OC)cc12 | i | i | i | i | 44.4* | -42.3*
Cn1nc(C(=O)NCC(c2cccs2)N2CCOCC2)c2ccccc2c1=O (configuration not stated) | i | · | · | · | · | ·
O=C(NCC1CC1)[C@@H]1C[C@H]1[C@@H](NP(=O)(c1ccccc1)c1ccccc1)c1ccccc1 | i | i | i | i | -8.9 | i
O=C(N/N=C/c1ccco1)c1ccc(N2CCCC2=O)cc1 | i | 7.73* | i | i | 59.4* | -70.5*
C=CCN1C(c2ccc(OCC)cc2)=CS/C1=C(\C#N)c1nnc2n1CCCCC2 | i | 9.18* | i | i | 26.0* | i
Cc1noc(C)c1COC(=O)c1ccccc1Oc1ccccc1 | i | i | i | i | 13.8* | i
CC[n+]1c(/C=C/N(C)c2ccccc2)oc2ccccc21 | i | i | i | i | 51.5* | -30.1*
COC(=O)c1c(-c2ccc(OC)cc2)sc2ccc(N3CCOCC3)cc12 | i | · | · | · | · | ·
SMILES | ANO1 activ | CHT allo act | CHT inh | ANO1 block | CHT act confirm | HEK293 MP dye
CCCC(c1nnnn1C(C)(C)CC)N1CCN(C2CCCC2)CC1 (configuration not stated) | i | 8.41* | i | i | 51.2* | i
CC(C)COP(=O)(c1ccc(N(C)C)cc1)C(O)c1cccnc1 (configuration not stated) | i | i | i | i | · | ·
Nc1cccc2nc3ccccc3cc12 | i | 13.3* | i | i | 26.7* | -55.3*
Cc1ccccc1/C=C/C1=NCCN1 | i | 7.25* | i | i | 39.8* | -38.1*
COc1cc(/C=N/NC(=O)/C(=C\c2ccc3c(c2)OCO3)NC(=O)c2ccccc2)ccc1O | i | i | i | i | · | ·
Cn1c(=O)c([N+](=O)[O-])c(NCCCn2ccnc2)c2ccccc21 | i | i | i | i | 57.5* | -55.4*
CCC(C)n1c(SCC(=O)NC(=O)c2cccn2C)nc2ccccc2c1=O (configuration not stated) | i | i | i | i | · | ·
CC(C)c1nc(N2CCN(C(=O)c3ccco3)CC2)c(C#N)c2c1COC(C)(C)C2 | i | 6.64* | i | i | 22.8* | i
O=C(/C=C/c1ccc(Cl)cc1)NC(=S)NN1CCCCC1c1cccnc1 (configuration not stated) | · | i | i | i | · | ·
O=C(NCc1ccccc1)C12CC3CC(CC(C3)C1)C2 | i | i | i | i | · | ·
Cc1cc[n+](CC(=O)c2cccc([N+](=O)[O-])c2)c2ccccc12 | i | 8.76* | i | i | 49.5* | -58*
CC(C)N(Cc1nc(-c2ccc(Cl)cc2)no1)C(=O)c1cccs1 | i | i | i | i | · | ·
CCN1C(Nc2ccccc2)=NC[C@@H]1CC(C)C | i | i | i | i | · | ·
CCC(C)(C)n1nnnc1C(c1cccnc1)N1CCN(c2cccc(C(F)(F)F)c2)CC1 (configuration not stated) | i | i | i | i | 11.9* | i
Cc1cc(NC(=O)CSc2nnnn2-c2ccccc2F)no1 | i | i | i | i | · | ·
CCOc1ccc(-c2cc(C(=O)NCCCn3ccnc3)c3cc(Br)ccc3n2)cc1 | i | i | i | i | · | ·
O=C(CSc1ccc2nnc(-c3ccccn3)n2n1)N1CCOCC1 | i | i | i | i | 41.6* | -35.8*
CC(NCc1cc(Br)ccc1OCC(=O)NCc1ccccc1)c1ccccc1 (configuration not stated) | i | i | i | i | -1.8 | i
Cc1cc(C)nc(/N=C(\N)Nc2ccc(S(=O)(=O)Nc3nccc(C)n3)cc2)n1 | i | 7.25* | i | i | 58.5* | -56.3*
O=C(N1CCOCC1)N(CCN1CCOCC1)Cc1cccc2ccccc12 | i | i | i | i | · | ·
CC(Nc1ccnc2cc(Cl)ccc12)c1ccc(S(N)(=O)=O)cc1 (configuration not stated) | i | i | i | i | 35.4* | -46*
Cc1ccc(-c2noc(Cn3nc(C(=O)O)c4ccccc4c3=O)n2)cc1 | i | i | i | i | · | ·
COc1ccc(-c2cn(-c3ccc(Cl)cc3)c3[n+]2CCCCC3)cc1 | i | 6.96* | i | i | 51.0* | -21.3*
O=C(COC(=O)c1cc[n+]([O-])cc1)Nc1cc([N+](=O)[O-])ccc1Cl | i | i | i | i | 39.6* | -50.3*
CCCN(CC(=O)Nc1cc(Cl)ccc1Cl)C(=O)/C=C/c1ccco1 | i | 6.82* | i | i | 31.0* | i
CCOC(=O)c1c(CNc2ccncc2)n(C)c2cc(Br)c(O)cc12 | i | 10.9* | i | i | 51.5* | -50.6*
Cc1ccc(Cn2ncc3c(NCCCN(C)C)ncnc32)cc1 | i | i | i | i | · | ·
